Growth data for 39 compounds are collected here from PubChem BioAssay (NCI).

The panel holds about 83,000 compounds, 20% with a hit somewhere; the sample as a whole holds those more often.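 Growth was measured after 48 h exposure to one concentration of compound in 96-well plates. Values under 10 count as active.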 Unmarked numbers belong to inactive results. The source made the active and inactive calls.

In the assay the test system is SN12C renal. Kind of assay: NCI-60 one-dose screen, 48 h (100 = growth as untreated, 0 = no growth, -100 = all killed). The settings on record: 10 µM unless noted.
`COc1ccc2c(c1)C(=Nc1cc(OC)c(OC)c(OC)c1)C(=O)N2`: the growth was 97.3%. For `COc1cnc2c(c1)C(=O)c1c-2n(CCCn2ccnc2)c(=O)c2cc(F)ccc12`, the growth is 12.4%. To `C[C@]12CCC(=O)C=C1CCC1C2[C@@H](O)C[C@@]2(C)C1CC[C@]2(O)C(=O)COC(=O)CCC(=O)O` (some centres undefined) belongs 57.2%; to `C[C@@H]1[C@H]2[C@H](C=C3[C@@H]4CC[C@H]5Cc6nc7c(nc6C[C@]5(C)[C@H]4C[C@@H](O)[C@@]32C)C[C@@H]2CC[C@H]3C4=C[C@@H]5O[C@@]6(CC[C@](C)(CO)O6)[C@@H](C)[C@@]5(O)[C@@]4(C)[C@H](O)C[C@@H]3[C@@]2(C)C7)O[C@]12CCC(C)(C)O2`, 67.9%; to `CCOC(=O)/C=C1/SC(=Nc2ccc(C#N)cc2)N(Cc2ccco2)C1=O`, 52.5%. To `C[C@H](C(=O)N[C@@H](Cc1ccc(-c2ccccc2)cc1)C(=O)NC1CC(C)(C)NC(C)(C)C1)c1ccc(-c2ccccc2)c(F)c1` belongs -50.7% (active); to `Nc1ccccc1C#Cc1ccccc1C#Cc1ccc(OCCCCCCOc2ccc(C#Cc3ccccc3C#Cc3ccccc3N)cc2)cc1`, 99.4%. In the case of `CCSc1nc(-c2ccco2)n2nc(-c3ccco3)cc2n1`, the growth is 95.8%. To `CN(C)c1ccc(-c2nc3ncc(Br)cc3o2)cc1` belongs 98.2%; to `CN1CCN(c2nc3scc(-c4ccccc4)c3c(=O)[nH]2)CC1`, 100%. To `CC(=O)OC1Oc2cc(C)c(C)cc2-c2oc(=O)c(-c3ccccc3)cc21` (centres undefined) belongs 43.6%. To `N#CC(C#N)C(C#N)C#N` belongs 99.9%; to `CCOC(=O)c1sc(NC(=O)COc2cccc(/C=C3\CCc4cc(OC)ccc4C3=O)c2)nc1C`, 48.9%. Take `COc1cnc2c(c1)C(=O)c1c-2n(CCCN2CCOCC2)c(=O)c2cc(F)ccc12`: the growth is 12.4%. Turning to `CCN1CC2=C(Nc3nc(SC)[nH]c(=O)c3C2c2cc(OC)c(OC)c(OC)c2)/C(=C/c2cc(OC)c(OC)c(OC)c2)C1` (centres undefined), the growth is 95.9%. To `CCOC(=O)CCC(=O)O[C@H]1[C@H](O[C@@H]2[C@@H](C)[C@H](O[C@H]3C[C@@](C)(OC)[C@@H](O)[C@H](C)O3)[C@@H](C)C(=O)O[C@H](CC)[C@@](C)(O)[C@H](O)[C@@H](C)C(=O)[C@H](C)C[C@@]2(C)O)O[C@H](C)C[C@@H]1N(C)C` belongs 101%; to `CNCCCn1c2c(c3ccc(F)cc3c1=O)C(=O)c1cc(OC)cnc1-2`, 6.91% (active); to `NC(=NCCCCCCN=C(N)/N=C(\N)Nc1ccc(Cl)cc1)/N=C(\N)Nc1ccc(Cl)cc1`, 5.89% (active). Regarding `O=C1CSC(c2ccccc2Cl)N1c1nnc(Cn2nnc3ccccc32)o1` (centres undefined), the growth was 87.4%.

For `O=C(O)CCC(=O)OC[C@@H](NC(=O)C(Cl)Cl)[C@H](O)c1ccc([N+](=O)[O-])cc1`, the growth was 92.9%. For `COc1ccc(-c2cc(-c3nnc(SCC(=O)Nc4ccc(C(C)=O)cc4)n3-c3ccccc3)c3ccccc3n2)cc1OC`, the growth was 110%. To `C[C@H](C(=O)N[C@@H](Cc1ccc(-c2ccccc2)cc1)C(=O)NC1CC(C)(C)N(C)C(C)(C)C1)c1ccc(-c2ccccc2)c(F)c1` belongs -59.2% (active); to `O=C(O)C1C(c2ccccc2)c2ccccc2C(O)C1CO` (centres undefined), 98.1%. To `CSc1nc(Nc2ccc(S(=O)(=O)Nc3ccon3)cc2)c(C#N)c(-c2ccc(Cl)cc2)n1` belongs 108%; to `Cc1cc(C)c(C(=O)c2cccs2)c(C)c1`, 94%.

On to `COC(=O)C1(NC(=O)CNC(=O)OCc2ccccc2)CCCC1`, for which the growth was 95.4%. Regarding `Cc1cc(C)nc(NS(=O)(=O)c2ccc(Nc3nc4nc(SCc5ccccc5)nc(-c5ccc(O)cc5)c4c(=O)[nH]3)cc2)n1`, the growth is 102%. Regarding `Nc1ccc(N=Nc2ccccc2)cc1[N+](=O)[O-]`, the growth is 84.6%. As for `NS(=O)(=O)c1cc2c(cc1Cl)NC=NS2(=O)=O`, the growth was 100%. Take `CCOC(=O)C1=CCC(n2cc(C)c(=O)[nH]c2=O)O1` (centres undefined): the growth was 101%.

For `C[C@@H]1C[C@@H]([C@@H](CC2CC(=O)NC(=O)C2)OC(=O)CC(=O)c2ccccc2)C(=O)[C@@H](C)C1`, the growth is 8.23% (active). To `OCc1n(Cc2ccc3ccccc3c2)cc[n+]1Cc1ccc2ccccc2c1` belongs 41.7%; to `COc1cnc2c(c1)C(=O)c1c-2n(CCCNC2=NCCS2)c(=O)c2cc(F)ccc12`, 36.7%; to `Cc1onc(-c2ccccc2Cl)c1C(=O)N[C@@H]1C(=O)N2[C@@H]1SC(C)(C)[C@@H]2C(=O)O`, 103%. To `C[C@H]1O[C@@H](O[C@H]2[C@@H](O)C[C@H](O[C@H]3[C@@H](O)C[C@H](O[C@H]4CC[C@]5(C)C6C[C@@H](O)[C@]7(C)[C@@H](C8=CC(=O)OC8)CC[C@]7(O)C6CC[C@@H]5C4)O[C@@H]3C)O[C@@H]2C)C[C@H](O)[C@@H]1O` (some centres undefined) belongs -61.7% (active); to `CC1CN(/N=C/c2ccc([N+](=O)[O-])o2)C(=N)O1` (centres undefined), 91%. To `O=C1NCCc2c1noc2-c1ccccc1` belongs 109%. For `CC(=O)c1ccccc1NC(=O)C(C)(c1ccccc1)c1ccccc1`, the growth is 108%. Turning to `Cc1n(Cc2ccc3ccccc3c2)c2ccccc2[n+]1Cc1ccc2ccccc2c1`, the growth was -44.2% (active).
